{"source": "PubChem BioAssay (NCI)", "assay": "NCI Yeast Anticancer Drug Screen. Data for the bub3 strain (AID 167)", "settings": "S. cerevisiae bub3 mutant strain, stronger effect = higher value", "experimental": "Growth inhibition of yeast strains with defined genetic alterations is measured as a screen for potential anti-cancer activity. Selected strains with alterations in DNA damage repair or cell cycle control were exposed to compounds and growth inhibition was measured relative to vehicle treated controls. The strain used in this assay is bub3", "key": {"[1]": {"settings": "at 5.0 µM (retest, dose inferred, filed as 0.5)"}, "[2]": {"settings": "at 50.0 µM (retest, dose inferred, filed as 5.0)"}}, "note": "The panel holds about 79,000 compounds, 15% with a hit somewhere; the sample as a whole holds those more often. Values without a mark were called inactive. Active and inactive are the calls of the source. Cut-off read from the data, not from the text of the source: active = growth inhibition above about 70%; inactive = the rest.", "data": [{"smiles": "CCOC(=O)[C@H]1Nc2ccc(OC)cc2C2c3ccccc3CC21", "note": "(stereo not given in full)", "values": [{"measurement": "growth inhibition", "setting": "at 1.2 µM", "value": -26, "unit": "%"}, {"measurement": "growth inhibition", "setting": "at 3.7 µM", "value": -19, "unit": "%"}, {"measurement": "growth inhibition", "setting": "[1]", "value": 4, "unit": "%"}, {"measurement": "growth inhibition", "setting": "at 11.0 µM", "value": -27, "unit": "%"}, {"measurement": "growth inhibition", "setting": "at 33.0 µM", "value": 51, "unit": "%"}, {"measurement": "growth inhibition", "setting": "[2]", "value": "83% (active)"}, {"measurement": "growth inhibition", "setting": "at 50.0 µM", "value": 53.4, "unit": "%"}, {"measurement": "growth inhibition", "setting": "at 100.0 µM", "value": "90% (active)"}]}, {"smiles": "COc1ccc(/C=C/c2sc3ccccc3[n+]2CCCCI)cc1OC", "values": [{"measurement": "growth inhibition", "setting": "at 1.2 µM", "value": -4, "unit": "%"}, {"measurement": "growth inhibition", "setting": "at 3.7 µM", "value": -8, "unit": "%"}, {"measurement": "growth inhibition", "setting": "[1]", "value": 0, "unit": "%"}, {"measurement": "growth inhibition", "setting": "at 11.0 µM", "value": -2, "unit": "%"}, {"measurement": "growth inhibition", "setting": "at 33.0 µM", "value": 1, "unit": "%"}, {"measurement": "growth inhibition", "setting": "[2]", "value": "97% (active)"}, {"measurement": "growth inhibition", "setting": "at 50.0 µM", "value": "91.8% (active)"}, {"measurement": "growth inhibition", "setting": "at 100.0 µM", "value": "85% (active)"}]}, {"smiles": "Cc1c(C(C)C)cc(OCCO)cc1C(C)C", "values": [{"measurement": "growth inhibition", "setting": "at 1.2 µM", "value": -3, "unit": "%"}, {"measurement": "growth inhibition", "setting": "at 3.7 µM", "value": -8, "unit": "%"}, {"measurement": "growth inhibition", "setting": "[1]", "value": -16, "unit": "%"}, {"measurement": "growth inhibition", "setting": "at 11.0 µM", "value": -4, "unit": "%"}, {"measurement": "growth inhibition", "setting": "at 33.0 µM", "value": -5, "unit": "%"}, {"measurement": "growth inhibition", "setting": "[2]", "value": -6, "unit": "%"}, {"measurement": "growth inhibition", "setting": "at 50.0 µM", "value": -16.6, "unit": "%"}, {"measurement": "growth inhibition", "setting": "at 100.0 µM", "value": 22, "unit": "%"}]}, {"smiles": "COC(=O)/C=C(/C(=O)OC)C(Cl)(Cl)Cl", "values": [{"measurement": "growth inhibition", "setting": "at 1.2 µM", "value": -4, "unit": "%"}, {"measurement": "growth inhibition", "setting": "at 3.7 µM", "value": 6, "unit": "%"}, {"measurement": "growth inhibition", "setting": "[1]", "value": -3, "unit": "%"}, {"measurement": "growth inhibition", "setting": "at 11.0 µM", "value": 23, "unit": "%"}, {"measurement": "growth inhibition", "setting": "at 33.0 µM", "value": "81% (active)"}, {"measurement": "growth inhibition", "setting": "[2]", "value": "94% (active)"}, {"measurement": "growth inhibition", "setting": "at 50.0 µM", "value": -0.7, "unit": "%"}, {"measurement": "growth inhibition", "setting": "at 100.0 µM", "value": "100% (active)"}]}, {"smiles": "CC(=O)Nc1ccc(/C=C/[N+](=O)[O-])cc1", "values": [{"measurement": "growth inhibition", "setting": "at 1.2 µM", "value": -4, "unit": "%"}, {"measurement": "growth inhibition", "setting": "at 3.7 µM", "value": -5, "unit": "%"}, {"measurement": "growth inhibition", "setting": "[1]", "value": -61, "unit": "%"}, {"measurement": "growth inhibition", "setting": "at 11.0 µM", "value": 1, "unit": "%"}, {"measurement": "growth inhibition", "setting": "at 33.0 µM", "value": 6, "unit": "%"}, {"measurement": "growth inhibition", "setting": "[2]", "value": 43, "unit": "%"}, {"measurement": "growth inhibition", "setting": "at 50.0 µM", "value": 68.8, "unit": "%"}, {"measurement": "growth inhibition", "setting": "at 100.0 µM", "value": "72% (active)"}]}]}
